# An excerpt weighted towards active compounds, which were near 4.7% of everything screened.
# D1 antagonist – antagonists of human D1 dopamine receptor. HEK293 TREx D1 cells, calcium flux, dopamine EC80; stronger effect = lower value. activity change, negative = inhibition, % at 10 µM. 360,000 compounds, 3.2% hits; in the data active = activity change below about -30%; note: % is set by controls: 0 for no effect and ±100 for the full control effect
#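 Compound effects on dopamine-evoked calcium signalling were measured in tetracycline-induced HEK293 Trex D1 cells. Dopamine at EC80 followed a 180 s compound pre-read, and fluorescence was tracked kinetically for 180 s more.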
# TRHR ag – agonists of human TRH receptor; TRHR cells, calcium flux fluo-8, FDSS agonist mode; 360,000 compounds, 0.18% hits; P34981; activation, % at 2 µM; note: 0% is about no effect
# Target sequence (P34981 whole entry, looked up): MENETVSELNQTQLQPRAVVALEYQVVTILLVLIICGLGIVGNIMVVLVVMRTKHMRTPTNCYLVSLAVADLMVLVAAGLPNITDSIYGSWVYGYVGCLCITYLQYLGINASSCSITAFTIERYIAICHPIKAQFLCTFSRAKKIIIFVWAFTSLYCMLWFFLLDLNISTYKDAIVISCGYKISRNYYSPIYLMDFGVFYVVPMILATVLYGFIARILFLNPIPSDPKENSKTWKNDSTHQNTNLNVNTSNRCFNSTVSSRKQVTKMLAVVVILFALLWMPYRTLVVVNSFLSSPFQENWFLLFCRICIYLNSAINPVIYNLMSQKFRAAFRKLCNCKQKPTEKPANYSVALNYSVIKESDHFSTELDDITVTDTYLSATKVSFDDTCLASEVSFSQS
#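 In this calcium-flux screen, cells bearing human TRHR are dye-loaded with fluo-8, baselined for 10 cycles, then exposed to library compounds; positive kinetic calcium responses during the agonist phase mark hits, with TRH as control.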
# D1 PAM – human D1 dopamine receptor positive modulation; HEK293 TREx D1 cells, calcium flux, dopamine EC20 potentiation; potentiation, % at 10 µM; P21728; AID 504651; 360,000 compounds, 0.036% hits; in the data active = potentiation above about 30%; note: 0% is about no effect
# TRHR PAM – allosteric enhancers of human TRH receptor; P34981; TRHR cells, fluo-8 calcium fluorescence, EC20 TRH enhancement; enhancement, % at 2 µM; 360,000 compounds, 0.66% hits; in the data active = enhancement above about 30%; note: 0% is about no effect
#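 Enhancer read-out: after compound pinning and an initial kinetic agonist-mode read, an EC20 of TRH (10 nM final) was injected and fluo-8 calcium signal (Ex 480/Em 530) followed at 1 s/cycle for 100 cycles in TRHR-expressing cells.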
# D1 agonist – human D1 receptor agonism; HEK293 T-REx D1 cells, calcium flux, agonist mode; activation, % at 2 µM; 360,000 compounds, 1% hits; note: 0% is about no effect
#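 Agonism was scored from calcium flux recorded over 180 s (1 read/s) after pintool compound addition, following a 10-cycle baseline. Cells were inducible force-coupled HEK293 TREx D1, plated overnight at 30 C and loaded with no-wash calcium dye.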
# Starred values were filed as active, the others as inactive; . = no result given; ! = a repeat was not active. Cut-off read from the data, not from the text of the source, unless noted: active = activation above about 30%; inactive = the rest.
SMILES,D1 antagonist,TRHR ag,D1 PAM,TRHR PAM,D1 agonist
CCOC(=O)C1CCCN(S(=O)(=O)c2ccc3c4c(cccc24)C(=O)N3CC)C1 (stereo not drawn),-32*,0,.,-4,10
O=C(CNc1ccccc1Cl)Nc1cc(S(=O)(=O)N2CCOCC2)ccc1Cl,-33*,1,1,-4,2
O=S(=O)(c1ccc2c(c1)OCCO2)N1CCN(S(=O)(=O)c2cc(F)c(Br)cc2F)CC1,1,-2,3,-4,1
C=CCC1(CC=C)CCCN1C(=O)c1cc(COc2ccc(C)nc2)on1,-26,0,-4,1,19
NC(=S)Nc1cccc2cn[nH]c12,6,0,2,-4,4
Cc1cc(C)n(Cc2ccc(C(=O)Nc3cccc(Br)c3)o2)n1,-28,0,-2,-7,38*
Cc1c(C(=O)N2CCOCC2)cc(C(C)(C)C)n1-c1ccccc1,-1,1,-1,-5,5
Oc1ccccc1Nc1nc(NCc2ccccc2)c2ccccc2n1,4,0,4,1,1
COc1cccc(/C=C/C(=O)OCC(=O)Nc2cccc(S(=O)(=O)N3CCCCC3)c2)c1OC,-24,0,6,34*,4
FC(F)(F)c1cnc2c(c1)[nH]c(=S)n2-c1ccc(Cl)cc1,-16,4,13,-1,9
CCC1=NN(C(=O)Cc2ccc([N+](=O)[O-])cc2)C(O)(C(F)(F)F)C1 (stereo not drawn),-12,-2,-3,-1,33*
CCCOc1ccc(S(=O)(=O)NCc2ccc(OC)cc2)cc1,-44*,1,-3,1,17
COc1ccc(-n2c3c(c(=O)[nH]c2=O)C(NC(C)=O)(C(F)(F)F)C(=O)N3)cc1 (stereo not drawn),-54*!,1,-3,2,2
Nc1nc(COC(=O)C2CCN(C(=O)c3ccc(Cl)cc3)CC2)nc(Nc2ccccc2)n1,26,-1,-1,4,0
CC(C)c1ccc(N2C(=O)/C(=C/N(C)C)SC2=S)cc1,4,47*,4,14,99*
CCn1c(=O)c2ccccc2n(Cc2cccc(C)c2)c1=O,-32*,0,-7,-1,-1
O=C(Nc1ccncc1)c1ccc(F)cc1,-13,0,-3,-1,2
O=C(NC1CCC(CC2CCC(NC(=O)C(Cl)Cl)CC2)CC1)C(Cl)Cl (stereo not drawn),11,0,1,14,3
Cc1ccc(C(=O)COC(=O)CCS(=O)(=O)c2ccccc2)cc1[N+](=O)[O-],-3,-1,-7,1,1
O=c1[nH]c2cccnc2n1Cc1ccco1,-43*,-1,-5,1,-2
O=C(NCCCN1CCN(c2ccccc2F)CC1)C1CCN(S(=O)(=O)N2CCOCC2)CC1,-88*,0,-10,8,9
COc1cc2ccccc2cc1C(=O)N1CCN(c2nc3c(C)cc(C)cc3s2)CC1,.,0,5,-1,0
CC1=CC2=NC(=O)/C(=C\c3cc(C)n(-c4cccc(Cl)c4)c3C)C(=N)N2O1,5,0,3,-2,1
Cc1ccc(Cl)cc1NC(=O)CN(C)S(=O)(=O)c1ccc2c(c1)n(C)c(=O)c(=O)n2C,1,-2,-2,-1,2
CC(=O)N1CCOc2ccc(S(=O)(=O)Nc3ccc(C)cn3)cc21,-7,0,-8,-4,1
COC(=O)c1sccc1NC(=S)OC,-6,-1,-4,0,3
CC(C(=O)N1CCOCC1)(c1ccccc1)c1ccccc1,-34*,0,-9,-19,0
C[C@H](C(=O)O)c1cccc(C(=O)c2ccccc2)c1,-54*,0,-3,9,-1
CCn1cc(CN2CCc3c([nH]c4ccccc34)C2c2cccc(O)c2)c(C)n1 (stereo not drawn),-8,1,-10,-3,2
Cn1ncc2c(Nc3cc(C(F)(F)F)ccc3Cl)ncnc21,-16,-1,2,1,-3

# From PubChem
